Experimental data published in PubChem BioAssay (EPA / NIEHS).
The source made the active and inactive calls. The calls were made as follows: active = hit-call score of the fitted dose curve at least 0.9, where 1 is the maximum; inactive = score below 0.9.

Columns and labels:
[1] = ATG_GLI_CIS: Attagene CIS-FACTORIAL HepG2 Assay for human Zinc Finger Protein GLI1 (AID 2282945); conditions: HepG2, Attagene cis-factorial reporter mRNA, GLI element; actives raise or lower the signal
Summary of the method: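 Bidirectional curve fits relative to DMSO, using reporter mRNA levels from RT-PCR plus capillary electrophoresis. Cells were HepG2 transiently carrying cis-regulated reporter constructs, harvested 24 h after dosing.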

[2] = molecular target: Bile acid receptor (Homo sapiens) (UniProt Q96RI1); experiment: ATG_IR1_CIS: Attagene CIS-FACTORIAL HepG2 Assay for human Nuclear Receptor Subfamily 1 Group H Member 4 (NR1H4), IR1 submotif (AID 2282946); conditions: IR1 reporter transcription, actives raise or lower the signal
Bile acid receptor (Homo sapiens), sequence (Q96RI1 whole entry, looked up, the tested form may be a part): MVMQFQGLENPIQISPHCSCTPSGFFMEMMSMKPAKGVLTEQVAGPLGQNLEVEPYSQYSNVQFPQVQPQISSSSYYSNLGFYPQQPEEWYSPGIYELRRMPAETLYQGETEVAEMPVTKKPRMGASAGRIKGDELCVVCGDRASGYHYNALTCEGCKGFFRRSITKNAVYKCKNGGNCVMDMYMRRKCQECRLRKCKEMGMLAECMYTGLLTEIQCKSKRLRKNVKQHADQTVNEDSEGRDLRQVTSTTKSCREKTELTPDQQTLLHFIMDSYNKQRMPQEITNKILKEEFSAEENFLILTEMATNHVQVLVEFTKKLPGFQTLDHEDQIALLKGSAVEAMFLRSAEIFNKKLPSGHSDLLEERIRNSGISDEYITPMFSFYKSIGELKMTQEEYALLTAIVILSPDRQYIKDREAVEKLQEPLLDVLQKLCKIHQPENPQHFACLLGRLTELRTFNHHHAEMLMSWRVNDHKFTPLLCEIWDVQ
Summary of the method: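 Cells (human HepG2) carry transiently transfected cis-promoter reporter transcription units. Compounds are incubated 24 h, total RNA is reverse-transcribed and amplified, and labelled fragments are resolved by capillary electrophoresis. Curves use DMSO as baseline.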

[3] = ATG_GRE_CIS: Attagene CIS-FACTORIAL HepG2 Assay for human Glucocorticoid Response Elements (GRE) (AID 2282947); conditions: HepG2 GRE cis-reporter, Attagene multiplex mRNA; actives raise or lower the signal
Summary of the method: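 Transient MRTU transfection of human HepG2 liver cells; cis-regulated reporters report endogenous factors. 24 h dosing → RNA isolation → RT-PCR → 6-FAM primer extension → HpaI cut → CE fragment analysis. Bidirectional fit, DMSO negative control.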

[4] = ATG_ISRE_CIS: Attagene CIS-FACTORIAL HepG2 Assay for human Interferon Regulatory Factor 1 (IRF1) binding to an Interferon-Stimulated Response Element (ISRE) (AID 2282948); conditions: HepG2 ISRE cis-reporter (Attagene), mRNA transcription readout; actives raise or lower the signal
Summary of the method: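 HepG2 cells transiently transfected with multiplexed cis-promoter reporter units; after 24 h compound exposure, reporter mRNA quantified by RT-PCR, FAM labelling, HpaI digestion and capillary electrophoresis. Bidirectional fit versus DMSO baseline.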

[5] = ATG_M_32_CIS: Attagene CIS-FACTORIAL HepG2 Assay for M32 Transcription Factor (Internal Marker) (AID 2282949); conditions: HepG2 Attagene cis-factorial M32 reporter, mRNA; actives raise or lower the signal;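 also: background control marker of the multiplexed CIS panel rather than a real target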
Summary of the method: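 Fluorescent capillary electrophoresis peaks of HpaI-digested, FAM-labelled RT-PCR reporter products give the signal. Source: transiently transfected human liver HepG2 cells, 24 h after chemical dosing; bidirectional fitting against DMSO.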

[6] = ATG_M_06_CIS: Attagene CIS-FACTORIAL HepG2 Assay for M06 Transcription Factor (Internal Marker) (AID 2282950); conditions: HepG2 Attagene CIS-FACTORIAL M06 internal marker reporter; actives raise or lower the signal
Summary of the method: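 One of many multiplexed endpoints: HepG2 reporter mRNA after 24 h dosing, detected by RT-PCR and capillary electrophoresis fluorescence; gain or loss of signal analysed against DMSO.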

[7] = molecular target: Hypoxia-inducible factor 1-alpha (Homo sapiens) (UniProt Q16665); experiment: ATG_HIF1a_CIS: Attagene CIS-FACTORIAL HepG2 Assay for human Hypoxia Inducible Factor 1 (HIF1A) (AID 2282951); conditions: HepG2 Attagene cis-factorial HIF1a reporter transcription; actives raise or lower the signal
Hypoxia-inducible factor 1-alpha (Homo sapiens), sequence (Q16665 whole entry, looked up): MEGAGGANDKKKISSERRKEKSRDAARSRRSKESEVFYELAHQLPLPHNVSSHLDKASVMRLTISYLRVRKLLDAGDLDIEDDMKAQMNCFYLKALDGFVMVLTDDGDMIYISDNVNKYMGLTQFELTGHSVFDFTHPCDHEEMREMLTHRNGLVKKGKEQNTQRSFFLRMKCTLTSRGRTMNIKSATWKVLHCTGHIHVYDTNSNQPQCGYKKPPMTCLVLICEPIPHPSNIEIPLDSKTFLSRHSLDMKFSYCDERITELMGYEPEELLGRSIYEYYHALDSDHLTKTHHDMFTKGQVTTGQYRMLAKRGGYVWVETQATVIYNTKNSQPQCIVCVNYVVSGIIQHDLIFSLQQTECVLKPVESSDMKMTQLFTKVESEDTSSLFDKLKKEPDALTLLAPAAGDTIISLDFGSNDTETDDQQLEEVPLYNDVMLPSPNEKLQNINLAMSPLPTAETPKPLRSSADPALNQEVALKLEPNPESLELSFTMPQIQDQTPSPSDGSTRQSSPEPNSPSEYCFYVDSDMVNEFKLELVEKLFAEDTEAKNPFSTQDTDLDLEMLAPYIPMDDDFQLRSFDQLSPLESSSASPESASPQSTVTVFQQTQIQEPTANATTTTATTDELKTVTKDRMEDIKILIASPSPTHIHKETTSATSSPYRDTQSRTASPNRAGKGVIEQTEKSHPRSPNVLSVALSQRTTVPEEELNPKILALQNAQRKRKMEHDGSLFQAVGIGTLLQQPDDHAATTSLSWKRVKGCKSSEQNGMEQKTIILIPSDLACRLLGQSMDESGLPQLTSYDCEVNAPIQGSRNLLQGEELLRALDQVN
Summary of the method: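 HepG2, transient cis-reporter library, 24 h dosing. RNA → RT (oligo dT) → PCR → 6-FAM primer extension → HpaI → CE. Bidirectional curve fit vs DMSO.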

[8] = molecular target: Heat shock factor protein 1 (Homo sapiens) (UniProt Q00613); experiment: ATG_HSE_CIS: Attagene CIS-FACTORIAL HepG2 Assay for human Heat Shock Transcription Factor 1 (HSE) (AID 2282953); conditions: HepG2 HSE cis-reporter, Attagene RNA transcription; actives raise or lower the signal
Heat shock factor protein 1 (Homo sapiens), sequence (Q00613 whole entry, looked up): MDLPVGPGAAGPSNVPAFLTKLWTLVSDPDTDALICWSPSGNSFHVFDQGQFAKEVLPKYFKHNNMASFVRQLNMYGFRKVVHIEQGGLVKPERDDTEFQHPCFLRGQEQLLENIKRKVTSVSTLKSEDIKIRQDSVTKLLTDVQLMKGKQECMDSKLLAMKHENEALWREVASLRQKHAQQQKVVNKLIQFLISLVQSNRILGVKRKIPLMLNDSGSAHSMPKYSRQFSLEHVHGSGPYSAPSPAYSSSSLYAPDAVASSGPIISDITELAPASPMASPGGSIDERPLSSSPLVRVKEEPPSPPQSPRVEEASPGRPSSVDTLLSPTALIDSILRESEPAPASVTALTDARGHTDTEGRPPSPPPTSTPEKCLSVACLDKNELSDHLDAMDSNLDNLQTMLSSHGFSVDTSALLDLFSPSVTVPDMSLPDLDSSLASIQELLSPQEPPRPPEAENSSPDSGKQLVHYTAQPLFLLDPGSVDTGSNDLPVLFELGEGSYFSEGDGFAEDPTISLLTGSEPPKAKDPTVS
Summary of the method: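 Using HepG2 with transfected cis-driven reporter constructs, compound effects on endogenous factor activity are scored as reporter mRNA change at 24 h. Detection: RT-PCR, HpaI digestion, capillary electrophoresis; bidirectional fitting to DMSO.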

[9] = ATG_MRE_CIS: Attagene CIS-FACTORIAL HepG2 Assay for human Metal Responsive Element (MRE) (AID 2282954); conditions: HepG2 MRE cis-reporter transcription, Attagene multiplex; actives raise or lower the signal
Summary of the method: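 Transient MRTU transfection of HepG2 (FuGene 6); 24 h dosing; total RNA → oligo(dT) RT, PCR, 6-FAM primer extension, HpaI cut, CE. Bidirectional fit vs DMSO.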

[10] = ATG_PBREM_CIS: Attagene CIS-FACTORIAL HepG2 Assay for human Phenobarbital-responsive Enhancer Module (PBREM) (AID 2282955); conditions: HepG2 PBREM cis-reporter, Attagene multiplexed transcription; actives raise or lower the signal
Summary of the method: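 HepG2, transient MRTU transfection, 24 h dosing; RNA → oligo(dT) RT → PCR → 6-FAM extension → HpaI → CE. Bidirectional fit vs DMSO.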

[11] = molecular target: Paired box protein Pax-6 (Homo sapiens) (UniProt P26367); experiment: ATG_Pax6_CIS: Attagene CIS-FACTORIAL HepG2 Assay for human Paired Box 6 (PAX6) (AID 2282956); conditions: HepG2 CIS-FACTORIAL PAX6 reporter transcription, RNA readout; actives raise or lower the signal
Paired box protein Pax-6 (Homo sapiens), sequence (P26367 whole entry, looked up): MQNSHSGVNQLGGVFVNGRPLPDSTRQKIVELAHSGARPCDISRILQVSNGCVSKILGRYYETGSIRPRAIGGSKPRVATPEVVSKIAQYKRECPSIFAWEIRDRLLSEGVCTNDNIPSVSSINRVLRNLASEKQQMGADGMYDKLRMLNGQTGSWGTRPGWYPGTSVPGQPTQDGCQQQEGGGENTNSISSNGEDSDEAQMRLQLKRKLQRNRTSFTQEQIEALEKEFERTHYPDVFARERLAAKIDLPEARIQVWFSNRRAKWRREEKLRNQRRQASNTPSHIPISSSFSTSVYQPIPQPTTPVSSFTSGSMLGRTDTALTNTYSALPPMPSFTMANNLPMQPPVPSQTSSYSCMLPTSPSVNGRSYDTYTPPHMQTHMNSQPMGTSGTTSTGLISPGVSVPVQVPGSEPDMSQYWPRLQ
Summary of the method: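 HepG2 cells transiently transfected with multiplexed cis-promoter reporter units (endogenous TF activity) were dosed for 24 h. Reporter mRNA was quantified by RT-PCR, 6-FAM labeling, HpaI digestion and capillary electrophoresis; bidirectional fitting versus DMSO baseline.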

[12] = ATG_PXRE_CIS: Attagene CIS-FACTORIAL HepG2 Assay for human Pregnane X Receptor Element (PXRE) (AID 2282957); conditions: HepG2 Attagene CIS-FACTORIAL PXRE reporter, mRNA; actives raise or lower the signal
Summary of the method: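 HepG2 cells transiently transfected with cis-element-driven multiplexed reporter units; after 24 h chemical exposure, reporter mRNA measured by RT-PCR, 6-FAM labelling, HpaI digestion and capillary electrophoresis. Bidirectional fitting relative to DMSO.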

[13] = ATG_Sox_CIS: Attagene CIS-FACTORIAL HepG2 Assay for human SRY-box transcription factor (SOX) (AID 2282960); conditions: HepG2 Attagene cis-factorial SOX reporter, mRNA; actives raise or lower the signal
Summary of the method: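 Cells were transfected with reporter constructs under cis-regulatory promoters, then exposed to chemicals for 24 h. Reporter transcripts were quantified by fluorescence after RT-PCR and capillary electrophoresis; activity was fitted in both directions against DMSO.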

[14] = molecular target: Transcription factor Sp1 (Homo sapiens) (UniProt P08047); experiment: ATG_Sp1_CIS: Attagene CIS-FACTORIAL HepG2 Assay for human Specificity Protein 1 (Sp1) (AID 2282961); conditions: HepG2 Sp1 cis-reporter transcription, actives raise or lower the signal
Transcription factor Sp1 (Homo sapiens), sequence (P08047 whole entry, looked up): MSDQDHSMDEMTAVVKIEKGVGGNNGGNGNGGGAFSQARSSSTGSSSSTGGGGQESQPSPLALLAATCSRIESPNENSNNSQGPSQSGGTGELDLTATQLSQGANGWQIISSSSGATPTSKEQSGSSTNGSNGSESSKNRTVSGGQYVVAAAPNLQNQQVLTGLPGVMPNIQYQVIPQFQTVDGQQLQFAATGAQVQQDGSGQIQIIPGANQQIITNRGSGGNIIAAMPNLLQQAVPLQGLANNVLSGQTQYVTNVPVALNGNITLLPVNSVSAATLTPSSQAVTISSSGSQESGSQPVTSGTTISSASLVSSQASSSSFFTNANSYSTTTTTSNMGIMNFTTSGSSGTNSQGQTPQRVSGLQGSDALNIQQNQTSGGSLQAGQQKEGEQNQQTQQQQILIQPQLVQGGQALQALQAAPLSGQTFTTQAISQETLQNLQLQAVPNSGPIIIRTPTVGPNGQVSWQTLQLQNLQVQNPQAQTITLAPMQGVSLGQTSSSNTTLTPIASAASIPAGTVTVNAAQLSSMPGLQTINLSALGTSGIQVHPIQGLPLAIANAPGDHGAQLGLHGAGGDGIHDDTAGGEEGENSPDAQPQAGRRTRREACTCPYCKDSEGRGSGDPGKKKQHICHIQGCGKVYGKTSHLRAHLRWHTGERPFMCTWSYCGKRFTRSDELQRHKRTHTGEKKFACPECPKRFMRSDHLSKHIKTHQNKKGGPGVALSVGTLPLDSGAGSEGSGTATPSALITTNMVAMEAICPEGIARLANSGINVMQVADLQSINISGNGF
Summary of the method: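 Measures mRNA induction of an Sp1-linked reporter in HepG2 cells 24 h post-dosing. Multiplexed reporters read by RT-PCR and capillary electrophoresis; DMSO serves as negative control and baseline.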

[15] = ATG_SREBP_CIS: Attagene CIS-FACTORIAL HepG2 Assay for human Sterol Regulatory Element Binding (SREBP) (AID 2282962); conditions: HepG2 Attagene cis-factorial SREBP reporter, mRNA; actives raise or lower the signal
Summary of the method: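 HepG2 cells transiently transfected with multiplexed cis-element reporter units report endogenous transcription factor activity. After 24 h of chemical exposure, reporter mRNA was quantified by RT-PCR, 6-FAM labelling, HpaI digestion and capillary electrophoresis; bidirectional fits used DMSO as baseline.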

[16] = molecular target: Signal transducer and activator of transcription 3 (Homo sapiens) (UniProt P40763); experiment: ATG_STAT3_CIS: Attagene CIS-FACTORIAL HepG2 Assay for human Signal Transducer and Activator of Transcription 3 (STAT3) (AID 2282963); conditions: HepG2, Attagene cis-factorial STAT3 reporter transcription; actives raise or lower the signal
Signal transducer and activator of transcription 3 (Homo sapiens), sequence (P40763 whole entry, looked up): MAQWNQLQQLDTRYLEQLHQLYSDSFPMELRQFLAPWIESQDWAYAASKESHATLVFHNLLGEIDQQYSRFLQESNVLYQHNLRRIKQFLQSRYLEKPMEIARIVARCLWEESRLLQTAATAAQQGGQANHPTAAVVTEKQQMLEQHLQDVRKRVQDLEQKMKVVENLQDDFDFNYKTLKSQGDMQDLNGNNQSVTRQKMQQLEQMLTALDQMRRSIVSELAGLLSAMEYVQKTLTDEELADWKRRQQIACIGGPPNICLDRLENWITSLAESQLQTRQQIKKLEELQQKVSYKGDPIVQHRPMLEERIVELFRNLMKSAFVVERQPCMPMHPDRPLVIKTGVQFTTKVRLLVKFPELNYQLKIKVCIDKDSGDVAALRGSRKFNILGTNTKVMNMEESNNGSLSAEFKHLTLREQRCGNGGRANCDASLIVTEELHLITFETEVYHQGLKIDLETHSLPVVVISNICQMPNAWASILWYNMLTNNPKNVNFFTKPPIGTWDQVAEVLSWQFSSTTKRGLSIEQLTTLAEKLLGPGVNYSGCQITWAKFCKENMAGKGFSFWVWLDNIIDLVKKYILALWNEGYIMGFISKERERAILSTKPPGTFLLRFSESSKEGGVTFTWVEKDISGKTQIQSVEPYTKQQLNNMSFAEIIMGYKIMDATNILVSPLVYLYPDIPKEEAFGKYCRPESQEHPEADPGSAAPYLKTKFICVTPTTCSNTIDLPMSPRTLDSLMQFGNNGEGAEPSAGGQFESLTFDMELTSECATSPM
Summary of the method: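 Endogenous STAT3-responsive cis-element activity was read in transiently transfected HepG2 cells after 24 h treatment. Reporter transcripts were quantified via RT-PCR and capillary electrophoresis, with DMSO as negative control and bidirectional curve fitting.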

[17] = ATG_TA_CIS: Attagene CIS-FACTORIAL HepG2 Assay for human TA Basal Promoter (AID 2282964); conditions: HepG2 Attagene CIS-factorial TA basal promoter reporter; actives raise or lower the signal
Summary of the method: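 Transient MRTU transfection of HepG2 preceded 24 h compound exposure. Reporter mRNA levels were then read by RT-PCR with capillary electrophoresis, and this background-control endpoint was fitted bidirectionally to DMSO.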

[18] = molecular target: Hepatocyte nuclear factor 6 (Homo sapiens) (UniProt Q9UBC0); experiment: ATG_HNF6_CIS: Attagene CIS-FACTORIAL HepG2 Assay for human Hepatocyte Nuclear Factor 6 (HNF6) (AID 2282952); conditions: HepG2 Attagene cis-factorial HNF6 reporter transcription; actives raise or lower the signal
Hepatocyte nuclear factor 6 (Homo sapiens), sequence (Q9UBC0 whole entry, looked up, the tested form may be a part): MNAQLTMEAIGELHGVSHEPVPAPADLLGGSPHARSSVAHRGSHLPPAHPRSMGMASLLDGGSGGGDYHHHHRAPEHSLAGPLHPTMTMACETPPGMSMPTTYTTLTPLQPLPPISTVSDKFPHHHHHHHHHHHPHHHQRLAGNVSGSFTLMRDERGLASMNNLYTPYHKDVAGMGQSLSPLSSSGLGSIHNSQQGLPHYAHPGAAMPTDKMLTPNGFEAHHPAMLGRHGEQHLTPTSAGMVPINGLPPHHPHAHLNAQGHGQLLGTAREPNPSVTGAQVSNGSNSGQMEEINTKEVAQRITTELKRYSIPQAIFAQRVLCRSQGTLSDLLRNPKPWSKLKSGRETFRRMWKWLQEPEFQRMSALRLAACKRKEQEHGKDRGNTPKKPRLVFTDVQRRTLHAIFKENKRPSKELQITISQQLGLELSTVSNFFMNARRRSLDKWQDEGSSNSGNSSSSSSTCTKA
Summary of the method: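 HepG2 cells transiently transfected with cis-element-driven multiplexed reporter units measuring endogenous transcription factor activity. After 24 h exposure, reporter mRNA quantified by RT-PCR, FAM-labelled fragments and capillary electrophoresis; bidirectional fitting versus DMSO.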

[19] = ATG_PPRE_CIS: Attagene CIS-FACTORIAL HepG2 Assay for human Peroxisome Proliferator-activated Response Element (PPRE) (AID 2282958); conditions: HepG2 PPRE cis-element reporter, Attagene transcription factor profiling; actives raise or lower the signal
Summary of the method: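 Transcript-level reporter induction in transfected HepG2 cells after 24 h chemical exposure, quantified by fluorescence from RT-PCR products separated by capillary electrophoresis.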

[20] = ATG_RORE_CIS: Attagene CIS-FACTORIAL HepG2 Assay for human RAR-related Orphan Receptor Element (RORE) (AID 2282959); conditions: HepG2 Attagene cis-factorial RORE reporter, mRNA; actives raise or lower the signal
Summary of the method: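 Multiplexed reporter assay measuring mRNA induction from a cis promoter element in transiently transfected HepG2 cells after 24 h treatment. Detection via RT-PCR and capillary electrophoresis fluorescence; DMSO serves as baseline.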

Measured: AC50

Nc1ccc(C(=O)OCCCOC(=O)c2ccc(N)cc2)cc1
active: [12] 27.5 µM | [17] 63.7 µM
not listed: [18] | [19] | [20]
inactive: all other assays above

CC(CC=O)CC(C)(C)C (stereo not drawn)
active: [12] 8.08 µM
not listed: [3] | [11] | [17]
inactive: all other assays above

CCOC(=O)C1=NOC(c2ccccc2)(c2ccccc2)C1
active: [7] 160 µM | [8] 143 µM | [12] 18.3 µM
not listed: [10] | [11] | [18] | [20]
inactive: all other assays above

CC(C)(CO)C(O)C(=O)NCCCO (stereo not drawn)
not listed: [3] | [7]
inactive: all other assays above

CCCCc1ccc(Cl)cc1
not listed: [3] | [10] | [11] | [18]
inactive: all other assays above

[Cl][Eu]([Cl])[Cl]
not listed: [8] | [10] | [15] | [18] | [19] | [20]
inactive: all other assays above

CCCC/C=C/C=C\C=O
active: [1] 128 µM | [2] 71.6 µM | [4] 100 µM | [9] 100 µM | [11] 100 µM | [12] 2.79 µM | [13] 162 µM
not listed: [3] | [8] | [20]
inactive: all other assays above

CC(C)c1ccc2ncccc2c1
active: [12] 27.9 µM
not listed: [3] | [19]
inactive: all other assays above
